Test results reported in PubChem BioAssay (NCATS).
Records with an inconclusive call do not appear. Activity calls are given as the source filed them. Calls come from the whole dose curve; as a rule, active = well fitted curve in the direction sought with a large enough effect; inconclusive = small, poorly fitted or top-dose-only effect, or another doubt; inactive = no such curve, though single readings can be large; an effect the other way counts as inactive or inconclusive.

Assays:
[1] = qHTS of pediatric cancer cell lines to identify multiple opportunities for drug repurposing: Primary screen for SK-N-MC cells (AID 1347093); conditions: SK-N-MC viability, CellTiter-Glo luminescence, 48 h; series mostly up to 46 µM; note: potency is the fitted concentration of half-maximal effect
Procedure, shortened: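 Metabolically active cells were quantified by ATP-dependent luminescence (CellTiter-Glo, 15 min at room temperature) following 48 h treatment. Cells had been plated at 500-1,000 per well and settled for 5 h beforehand.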

[2] = qHTS of pediatric cancer cell lines to identify multiple opportunities for drug repurposing: Primary screen for BT-37 cells (AID 1347094); conditions: BT-37 viability, CellTiter-Glo luminescence, 48 h; series mostly up to 57.3 µM; note: potency is the fitted concentration of half-maximal effect
Procedure, shortened: (§1)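 Primary screen of approved and investigational compounds on cells in growth media at 37 degrees C, 5% CO2. MIPE set at 11-point and NPC set at 8-point dilutions; viability scored by ATP-based luminescence at 48 hours.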

[3] = qHTS of pediatric cancer cell lines to identify multiple opportunities for drug repurposing: Primary screen for NB-EBc1 cells (AID 1347095); conditions: NB-EBc1 neuroblastoma viability, CellTiter-Glo luminescence, 48 h; series mostly up to 46 µM; note: potency is the fitted concentration of half-maximal effect
Procedure, shortened: as §1

[4] = qHTS of pediatric cancer cell lines to identify multiple opportunities for drug repurposing: Primary screen for U-2 OS cells (AID 1347096); conditions: U-2 OS viability, CellTiter-Glo luminescence, 48 h; series mostly up to 46 µM; note: nearly all actives have a fitted effect of over 50% in size
Procedure, shortened: (§2)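 Cells (500-1,000/well) rested 5 h, then received compounds for 48 h; metabolically active cells were measured by CellTiter-Glo luminescence. Final concentrations spanned up to 46 µM (MIPE, 11-point) or 0.59 nM-46 µM (NPC, 8-point) in primary screens, 11-point in follow-ups.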

[5] = qHTS of pediatric cancer cell lines to identify multiple opportunities for drug repurposing: Primary screen for LAN-5 cells (AID 1347100); conditions: LAN-5 neuroblastoma viability, CellTiter-Glo luminescence, 48 h; series mostly up to 46 µM; note: potency is the fitted concentration of half-maximal effect
Procedure, shortened: as §2

[6] = qHTS of pediatric cancer cell lines to identify multiple opportunities for drug repurposing: Primary screen for BT-12 cells (AID 1347101); conditions: BT-12 viability, CellTiter-Glo luminescence, 48 h; series mostly up to 57.3 µM; note: nearly all actives have a fitted effect of over 25% in size; note: potency is the fitted concentration of half-maximal effect
Procedure, shortened: as §2

[7] = qHTS of pediatric cancer cell lines to identify multiple opportunities for drug repurposing: Primary screen for control Hh wild type fibroblast cells (AID 1347106); conditions: Hh wild-type fibroblast viability, CellTiter-Glo luminescence, 48 h; series mostly up to 46 µM;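 note: a drop in luminescence marks cytotoxicity and a rise apparent proliferation; nearly all actives have a fitted effect of over 55% in size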
Procedure, shortened: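 Viability after 48 h compound treatment at 37C, 500-1,000 cells/well, read as ATP luminescence with CellTiter-Glo. Primary screens used 11-point (MIPE, 0.78 nM-46 µM) or 8-point (NPC, 0.59 nM-46 µM) final concentrations; follow-up screens used 11-point dilutions.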

[8] = qHTS of pediatric cancer cell lines to identify multiple opportunities for drug repurposing: Primary screen for Rh30 cells (AID 1347107); conditions: Rh30 rhabdomyosarcoma viability, CellTiter-Glo luminescence, 48 h; series mostly up to 46 µM; note: nearly all actives have a fitted effect of over 75% in size
Procedure, shortened: as §2

[9] = qHTS of pediatric cancer cell lines to identify multiple opportunities for drug repurposing: Primary screen for NB1643 cells (AID 1347099); conditions: NB1643 neuroblastoma viability, CellTiter-Glo luminescence, 48 h; series mostly up to 46 µM; note: nearly all actives have a fitted effect of over 50% in size; note: potency is the fitted concentration of half-maximal effect
Procedure, shortened: as §1

[10] = qHTS of pediatric cancer cell lines to identify multiple opportunities for drug repurposing: Primary screen for OHS-50 cells (AID 1347103); conditions: OHS-50 osteosarcoma viability, CellTiter-Glo luminescence, 48 h; series mostly up to 57.3 µM; note: potency is the fitted concentration of half-maximal effect; nearly all actives have a fitted effect of over 40% in size
Procedure, shortened: as §2

[11] = qHTS of pediatric cancer cell lines to identify multiple opportunities for drug repurposing: Primary screen for Rh41 cells (AID 1347108); conditions: Rh41 rhabdomyosarcoma viability, CellTiter-Glo luminescence, 48 h; series mostly up to 46 µM; note: nearly all actives have a fitted effect of over 70% in size; note: potency is the fitted concentration of half-maximal effect
Procedure, shortened: as §1

[12] = qHTS of pediatric cancer cell lines to identify multiple opportunities for drug repurposing: Primary screen for SK-N-SH cells (AID 1347098); conditions: SK-N-SH viability, CellTiter-Glo luminescence, 48 h; series mostly up to 57 µM; note: nearly all actives have a fitted effect of over 65% in size; note: potency is the fitted concentration of half-maximal effect
Procedure, shortened: as §2

[13] = qHTS of pediatric cancer cell lines to identify multiple opportunities for drug repurposing: Primary screen for MG 63 (6-TG R) cells (AID 1347105); conditions: MG 63 (6-TG R) viability, CellTiter-Glo, 48 h; series mostly up to 46 µM; note: nearly all actives have a fitted effect of over 50% in size
Procedure, shortened: as §1

[14] = qHTS of pediatric cancer cell lines to identify multiple opportunities for drug repurposing: Primary screen for A673 cells (AID 1347092); conditions: A673 Ewing sarcoma viability, CellTiter-Glo ATP luminescence, 48 h; series mostly up to 46 µM; note: nearly all actives have a fitted effect of over 45% in size; note: potency is the fitted concentration of half-maximal effect
Procedure, shortened: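 A673 cells (500-1,000 cells/well in growth media) were pre-incubated 5 h at 37 degrees C, then exposed to compounds for 48 h. Viability was read as CellTiter-Glo luminescence; concentration-response curves came directly from the primary screen.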

[15] = qHTS of pediatric cancer cell lines to identify multiple opportunities for drug repurposing: Primary screen for Saos-2 cells (AID 1347097); conditions: Saos-2 viability, CellTiter-Glo ATP luminescence, 48 h; series mostly up to 46 µM; note: nearly all actives have a fitted effect of over 40% in size; note: potency is the fitted concentration of half-maximal effect
Procedure, shortened: as §1

[16] = qHTS of pediatric cancer cell lines to identify multiple opportunities for drug repurposing: Primary screen for Rh18 cells (AID 1347102); conditions: Rh18 rhabdomyosarcoma viability, CellTiter-Glo luminescence, 48 h; series mostly up to 46 µM; note: nearly all actives have a fitted effect of over 65% in size; note: potency is the fitted concentration of half-maximal effect
Procedure, shortened: as §2

[17] = qHTS of pediatric cancer cell lines to identify multiple opportunities for drug repurposing: Primary screen for RD cells (AID 1347104); conditions: RD rhabdomyosarcoma viability, CellTiter-Glo luminescence, 48 h; series mostly up to 46 µM; note: nearly all actives have a fitted effect of over 55% in size
Procedure, shortened: as §1

[18] = qHTS of pediatric cancer cell lines to identify multiple opportunities for drug repurposing: Confirmatory screen for NB1643 cells (AID 1347109); conditions: NB1643 neuroblastoma cell viability; series mostly up to 45.9 µM; note: nearly all actives have a fitted effect of over 45% in size
Procedure, shortened: as §2

[19] = qHTS of pediatric cancer cell lines to identify multiple opportunities for drug repurposing: Confirmatory screen for A673 cells (AID 1347110); conditions: A673 Ewing sarcoma cell viability; series mostly up to 45.9 µM; note: nearly all actives have a fitted effect of over 65% in size
Procedure, shortened: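 A673 cells seeded at 500-1,000 cells/well, rested 5 h, then dosed; primary MIPE 11-point (0.78 nM to 46 µM), NPC (0.59 nM to 46 µM); confirmatory 11-point. CellTiter-Glo luminescence after 48 h.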

[20] = qHTS of pediatric cancer cell lines to identify multiple opportunities for drug repurposing: Confirmatory screen for SK-N-MC cells (AID 1347111); conditions: SK-N-MC cell viability; series mostly up to 45.9 µM;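 note: potency is the fitted concentration of half-maximal effect; cells exposed to compound for 48 h before the readout; nearly all actives have a fitted effect of over 70% in size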
Procedure, shortened: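 Seed 500-1,000 cells/well; rest 5 h at 37 degrees C. Pin-transfer compounds, 11-point titration. Incubate 48 h. Add CellTiter-Glo, 15 min RT, read luminescence.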

Measured: Potency

O=c1cc(-c2cccc3c2Sc2ccccc2S3)oc(N2CCOCC2)c1
active: [1] 18.7 µM
inactive: [2] | [3] | [4] | [5] | [6] | [7] | [8]

Cc1ccn(-c2ccc(-c3ncco3)cc2)c(=O)c1-c1ccc2nc(N)ncc2c1
active: [1] 3.32 µM | [10] 2.73 µM
inactive: [3] | [4] | [9] | [7] | [8] | [11]

COc1cc2c(cc1OC)CN(CCc1ccc(NC(=O)c3cc(OC)c(OC)cc3NC(=O)c3cnc4ccccc4c3)cc1)CC2
active: [1] 10.5 µM | [12] 19.2 µM | [9] 14.8 µM
inactive: [3] | [4] | [6] | [13] | [7] | [8]

Cc1ccc(Nc2cc(-c3cccc(N4C(=O)c5ccccc5C4=O)c3)ncn2)cc1NS(C)(=O)=O
active: [14] 18.7 µM | [15] 33.2 µM | [5] 23.5 µM
inactive: [4] | [16] | [7]

COc1ccc(C2CC(c3ccccc3)=NN2c2ccc(S(N)(=O)=O)cc2)cc1 (stereo not drawn)
inactive: [4] | [12] | [16] | [13] | [7] | [11]
active: [1] 18.7 µM | [2] 12.2 µM | [15] 16.6 µM | [6] 21.7 µM

CN(C)Cc1cccc(N=C(c2ccccc2)c2c(O)[nH]c3cc(C(=O)N(C)C)ccc23)c1
active: [1] 14.8 µM | [2] 15.3 µM | [3] 18.7 µM | [15] 11.8 µM | [12] 21.5 µM | [6] 6.85 µM
inactive: [4]

CCc1ccc(C=C2SC(=S)NC2=O)cc1
inactive: [1] | [2] | [4] | [12] | [5] | [6] | [17] | [13] | [7] | [8]
active: [9] 23.5 µM

O=C(O)c1ccc(-c2c[nH]c3ncc(-c4ccccc4)cc23)cc1C1CCCC1
active: [1] 0.166 µM | [20] 9.27 µM
inactive: [2] | [3] | [4] | [16] | [7] | [8] | [11] | [18] | [19]

CO[C@H]1C[C@@H]2CC[C@@H](C)[C@@](O)(O2)C(=O)C(=O)N2CCCC[C@@H]2C(=O)O[C@H]([C@@H](C)C[C@@H]2CC[C@H](O)[C@H](OC)C2)CC(=O)[C@H](C)C=C(C)[C@@H](O)[C@@H](OC)C(=O)[C@H](C)C[C@H](C)C=CC=CC=C1C
active: [6] 9.68 µM
inactive: [14] | [4] | [15] | [12] | [17] | [13] | [7] | [8]

Clc1ccc(Cn2c(CN3CCCC3)nc3ccccc32)cc1
inactive: [1] | [3] | [4] | [9] | [5] | [17] | [13] | [7] | [8]

NC(=O)c1cccc(-c2cc(Nc3ccc(OC(F)(F)F)cc3)ncn2)c1
inactive: [1] | [2] | [3] | [4] | [12] | [9] | [16] | [17] | [13] | [7] | [11]

O=C(N[C@@H](c1ccccc1)[C@@H]1CCCCN1)c1cccc(C(F)(F)F)c1Cl
inactive: [4] | [15] | [9] | [16] | [13] | [7] | [8]
active: [1] 20.9 µM | [2] 19.3 µM | [3] 7.43 µM | [12] 21.5 µM | [5] 18.7 µM

CO[C@H]1C[C@@H]2CC[C@@H](C)[C@@](O)(O2)C(=O)C(=O)N2CCCC[C@@H]2C(=O)O[C@H]([C@H](C)C[C@@H]2CC[C@H](OC(=O)C(C)(CO)CO)[C@H](OC)C2)CC(=O)[C@H](C)C=C(C)[C@@H](O)[C@@H](OC)C(=O)[C@H](C)C[C@H](C)C=CC=CC=C1C
active: [2] 30.6 µM | [3] 9.35 µM | [9] 23.5 µM | [5] 20.9 µM | [16] 29.6 µM | [11] 14.8 µM
inactive: [7]
